MBNL1 CUG block = blocks human MBNL1 binding to CUG repeat RNA; Q9NR56; 280,000 tested, 0.036% active; AID 2675; Potency, µM (top dose mostly 57.5 µM), hits mostly inhibitors; TR-FRET MBNL1-His/biotin-(CUG)12 binding, 665/545 ratio; active means well fitted inhibition curve with a large enough effect in the signal ratio, with a control signal flat, not every such curve was filed as active; inconclusive means small, poorly fitted or top-dose-only effect, or effect the other way, or a change in a side signal; inactive means no such curve, though single readings can be large or run the other way; the % refers to the signal ratio
Target sequence (Q9NR56 whole entry, looked up): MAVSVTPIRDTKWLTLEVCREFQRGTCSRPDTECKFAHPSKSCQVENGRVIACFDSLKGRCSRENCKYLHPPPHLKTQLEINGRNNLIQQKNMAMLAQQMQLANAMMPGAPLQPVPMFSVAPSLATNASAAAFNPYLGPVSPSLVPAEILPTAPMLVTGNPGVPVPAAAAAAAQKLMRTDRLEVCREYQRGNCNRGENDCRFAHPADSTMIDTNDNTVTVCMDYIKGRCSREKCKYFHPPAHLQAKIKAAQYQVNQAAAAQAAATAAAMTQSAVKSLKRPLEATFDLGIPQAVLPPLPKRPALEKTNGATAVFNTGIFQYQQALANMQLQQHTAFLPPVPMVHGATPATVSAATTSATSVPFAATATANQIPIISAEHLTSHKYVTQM
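Compound titration spanned 92 nM–58 uM against the MBNL1-His/biotin-(CUG)12 complex. After 60 min at room temperature with 5 nM streptavidin-XL665 and 0.055 ng/ul terbium anti-His, ratiometric 665/545 nm emission (Ex 340 nm) normalized to controls.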
aSyn rescue = inhibitors of alpha-synuclein toxicity in yeast. Yeast expressing alpha-synuclein, growth rescue, BacTiter-Glo, 24 h. Potency, µM (top dose mostly 46.1 µM), hits mostly activators. 370,000 tested, 0.14% active; further: nearly all actives have a fitted effect of over 65% in size
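Screening used galactose-induced yeast with toxic alpha-synuclein levels, exposed to compound for 24 hr at 30 deg C. Cell growth, read with BacTiter-Glo luminescence, gave the measured signal.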
Abeta rescue = restores growth of yeast expressing A-beta42 peptide; AID 1347071; Potency, µM (titrated, usually from 46.1 µM), hits mostly activators; 410,000 tested, 0.063% active; yeast expressing A-beta42, growth rescue, OD600, 48 h; response scale: 0% DMSO, 100% iron-clioquinol control; further: nearly all actives have a fitted effect of over 55% in size
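Growth rescue measured by 600 nm absorbance after 48 h yeast culture at 30 C with compound. Values normalized between DMSO and an equimolar ferric chloride plus clioquinol control.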
TDP-43 yeast inh = inhibitors of TDP-43 toxicity in yeast; TDP-43 expressing yeast growth rescue, BacTiter-Glo, 24 h; Potency, µM (series often up to 46.1 µM), usual class: activators; 410,000 tested, 1.8% active; AID 652104; further: nearly all actives have a fitted effect of over 50% in size
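Yeast expressing TDP-43 (pregrown in raffinose, seeded at OD600=0.02 in galactose medium) exposed to compounds 24 hr at 30 deg C. Growth read by BacTiter-Glo luminescence; rescue of toxicity appears as increased signal.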
Glioma ERSR ind = ER stress response induction in glioma; AID 602332; Potency, µM, actives largely listed as activators; U87-MG GRP78 promoter luciferase reporter, 16 h; 420,000 tested, 0.02% active; further: series mostly up to about 76 µM; nearly all actives have a fitted effect of over 35% in size
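Stably transfected U87-MG human glioma cells carrying a GRP78-based luminescent sensor were seeded at 1000 cells/well, pin-dosed with compounds and incubated 16 h. Luciferase reagent was then added, and end-point luminescence was read after 10 min at room temperature.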
FUS suppressor = rescues growth of FUS-expressing yeast. S. cerevisiae FUS-expressing, growth rescue, OD600, 24 h. Potency, µM (top dose mostly 76.6 µM), most hits filed as activators. 390,000 tested, 0.24% active; further: nearly all actives have a fitted effect of over 55% in size
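Cultures pregrown in 2.5% raffinose medium are shifted to minimal medium containing 2% galactose to express toxic FUS. Compounds are tested at several concentrations. After 24hr at 30C, growth is quantified at 600 nm absorbance.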
Of the large screens only hits and unclear results are named; the others gave an inactive call. A selection: hits, their analogues and other compounds. The true share with any hit is near 2%. Unless noted, the call rests on the fitted dose curve; in most records, active means well fitted curve in the direction sought with a large enough effect; inconclusive means small, poorly fitted or top-dose-only effect, or another doubt; inactive means no such curve, though single readings can be large; an effect the other way counts as inactive or inconclusive.

Cc1cnn(C(=S)NCCc2ccccc2)c1	TDP-43 yeast inh 11.2µM
COc1cc(-c2nnc(COc3ccc4ccccc4c3)o2)cc(OC)c1OC	TDP-43 yeast inh 28.2µM (no result: FUS suppressor)
O=C1C=C(c2ccc(O)cc2)C[C@@H](c2ccc(Cl)cc2)C1	TDP-43 yeast inh inconclusive (no result: MBNL1 CUG block)
CC(=O)Nc1ccc(NC(=O)COC(=O)c2cc([N+](=O)[O-])ccc2N2CCOCC2)cc1	MBNL1 CUG block inconclusive (no result: FUS suppressor)
CN(C(=O)CCc1ccccc1F)C1CCCN(Cc2ccccc2F)C1 (configuration not stated)	TDP-43 yeast inh 20µM
COc1ccccc1-c1cc(C(F)(F)F)nc(S(=O)(=O)CCCC(=O)NC(C)C)n1	Glioma ERSR ind inconclusive
COc1ccccc1-c1cc(C(F)(F)F)nc(S(C)(=O)=O)n1	TDP-43 yeast inh 35.5µM
CC(C)(C)OC(=O)N1CCC(c2c(C(=O)NCc3cccs3)cnn2-c2cccc(F)c2)CC1	TDP-43 yeast inh inconclusive (no result: MBNL1 CUG block, aSyn rescue)
O=C1CC(N2CCN(c3ccccc3Cl)CC2)C(=O)N1c1cccc(F)c1 (configuration not stated)	TDP-43 yeast inh 12.6µM
CC(C)(C)c1ccc(-n2nc(C(N)=O)c(O)cc2=O)cc1	none
O=C(NC(=S)Nc1ccc(N2CCOCC2)cc1)c1ccccc1	none
COc1ccc(NC(=O)Nc2cc(C)nn2-c2ccccc2)cc1	none (no result: MBNL1 CUG block, aSyn rescue, Abeta rescue, TDP-43 yeast inh, Glioma ERSR ind)
Cc1ccc(COC[C@H](CC(C)C)N2CCN(C(=O)c3cccc(C(F)(F)F)c3)CCC2=O)cc1	TDP-43 yeast inh 15.8µM, FUS suppressor 4.47µM (no result: MBNL1 CUG block, Glioma ERSR ind)
C[C@H]1C(c2ccc(F)cc2)=NN(c2ccccc2)[C@@H]1CO	Abeta rescue inconclusive, TDP-43 yeast inh 17.8µM (no result: MBNL1 CUG block)
O=C(OCc1c(F)cccc1Cl)c1cc([N+](=O)[O-])ccc1N1CCOCC1	Abeta rescue inconclusive (no result: MBNL1 CUG block)
O=[N+]([O-])c1ccc(-c2nc(-c3cccs3)c(-c3cccs3)[nH]2)cc1	TDP-43 yeast inh 3.16µM (no result: MBNL1 CUG block)
Oc1ccccc1C1N=C(c2ccccc2)NC(c2ccccc2)=N1	none
CC(OC(=O)CCc1c[nH]c2ccccc12)C(=O)c1ccccc1 (configuration not stated)	TDP-43 yeast inh 35.5µM
CCOC(=O)c1ccccc1NC(=O)COC(=O)c1cc([N+](=O)[O-])ccc1N1CCOCC1	TDP-43 yeast inh 17.8µM (no result: MBNL1 CUG block)
O=C1C=C(c2ccc3ncccc3c2)C[C@@H](c2ccc(Cl)cc2)C1	TDP-43 yeast inh 15.8µM, Glioma ERSR ind inconclusive, FUS suppressor inconclusive (no result: MBNL1 CUG block)
O=C(Nc1ccc(F)cc1)C(c1cc2ccccc2o1)N1CCN(C(=O)c2ccco2)CC1 (configuration not stated)	FUS suppressor 22.4µM (no result: MBNL1 CUG block, Glioma ERSR ind)
COc1ccc(C(C(=O)Nc2ccc(F)cc2)N2CCN(C(=O)c3ccco3)CC2)cc1 (configuration not stated)	none (no result: MBNL1 CUG block, Glioma ERSR ind)
Cc1cc(C)cc(OCCn2nnc3ccccc32)c1	TDP-43 yeast inh 22.4µM
O=C(OCc1ccccc1Cl)c1cc([N+](=O)[O-])ccc1N1CCOCC1	TDP-43 yeast inh 20µM (no result: MBNL1 CUG block)
Cc1c(Cl)cccc1-n1ncc(C(=O)NCc2cccs2)c1C1CCN(C(=O)OC(C)(C)C)CC1	Abeta rescue inconclusive, TDP-43 yeast inh 31.6µM, FUS suppressor inconclusive (no result: MBNL1 CUG block, aSyn rescue)
COc1ccccc1C(=O)COC(=O)c1cc([N+](=O)[O-])ccc1N1CCOCC1	TDP-43 yeast inh 11.2µM (no result: MBNL1 CUG block)
O=S(=O)(c1ccccc1)c1nc(NCc2ccccc2)sc1Cl	TDP-43 yeast inh 20µM (no result: FUS suppressor)
CCOC(=O)C(=CNNc1cccc(Cl)c1)C(=O)OCC	TDP-43 yeast inh 11.2µM
CCOC(=O)[C@@]12CCCC3=C1N(CCC3)C(=O)[C@H]2CC(=O)NCCC(C)C	none (no result: MBNL1 CUG block, aSyn rescue, Abeta rescue, TDP-43 yeast inh, Glioma ERSR ind)
C[C@@H]1C=CC(=O)O[C@@H]1c1ccc(Cl)cc1	TDP-43 yeast inh 12.6µM
CC[C@@H](CCCc1ccc(F)cc1)CN(Cc1ccc(OC)cc1)S(=O)(=O)c1ccc(C)cc1	none (no result: MBNL1 CUG block, aSyn rescue, Abeta rescue, TDP-43 yeast inh, Glioma ERSR ind)
